# About 83,000 compounds went through this panel and 20% of them were active in at least one assay; those are over-represented in the sample as a whole.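 Results are percent growth after 48 hours of single-concentration exposure. 100 means growth as in untreated cells, lower positive values show inhibition; negative values down to -100 show cell death.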 Unmarked numbers belong to inactive results. The source made the active and inactive calls. Rule for the calls: active = growth percent below 10; inactive = the rest.
# Assays:
# Experiment in all cases: NCI-60 one-dose screen, 48 h (100 = growth as untreated, 0 = no growth, -100 = all killed)
# SR leukemia = tested on: SR leukemia
# RPMI-8226 leukemia = tested on: RPMI-8226 leukemia
# OVCAR-8 ovarian = tested on: OVCAR-8 ovarian
# OVCAR-5 ovarian = tested on: OVCAR-5 ovarian
# OVCAR-4 ovarian = tested on: OVCAR-4 ovarian
# SK-OV-3 ovarian = tested on: SK-OV-3 ovarian
# IGROV1 ovarian = tested on: IGROV1 ovarian
# OVCAR-3 ovarian = tested on: OVCAR-3 ovarian
# HS 578T breast = tested on: HS 578T breast
# NCI/ADR-RES ovarian = tested on: NCI/ADR-RES ovarian
# T-47D breast = tested on: T-47D breast
# BT-549 breast = tested on: BT-549 breast
# MDA-MB-435 melanoma = tested on: MDA-MB-435 melanoma
# SW-620 colon = tested on: SW-620 colon
# MCF7 breast = tested on: MCF7 breast
# HCT-116 colon = tested on: HCT-116 colon
# HCC-2998 colon = tested on: HCC-2998 colon
# KM12 colon = tested on: KM12 colon
smiles,measurement,setting,value
C#Cc1cc(C(=O)Nc2ccc(CN3CCN(C)CC3)c(C(F)(F)F)c2)ccc1C,growth,SR leukemia; 10 µM unless noted,58.7%
same,growth,RPMI-8226 leukemia; 10 µM unless noted,59.5%
same,growth,OVCAR-8 ovarian; 10 µM unless noted,77.4%
same,growth,OVCAR-5 ovarian; 10 µM unless noted,74.6%
same,growth,OVCAR-4 ovarian; 10 µM unless noted,72.3%
same,growth,SK-OV-3 ovarian; 10 µM unless noted,93.2%
same,growth,IGROV1 ovarian; 10 µM unless noted,75.7%
same,growth,OVCAR-3 ovarian; 10 µM unless noted,86.4%
same,growth,HS 578T breast; 10 µM unless noted,64.7%
same,growth,NCI/ADR-RES ovarian; 10 µM unless noted,82.2%
same,growth,T-47D breast; 10 µM unless noted,79%
same,growth,BT-549 breast; 10 µM unless noted,101%
same,growth,MDA-MB-435 melanoma; 10 µM unless noted,28.1%
same,growth,SW-620 colon; 10 µM unless noted,81.3%
same,growth,MCF7 breast; 10 µM unless noted,70.1%
same,growth,HCT-116 colon; 10 µM unless noted,47.8%
same,growth,HCC-2998 colon; 10 µM unless noted,90.2%
same,growth,KM12 colon; 10 µM unless noted,70.3%
CC(=O)/C=C/c1ccc(N(C)Cc2ccc(C(C)(C)C)cc2)cc1,growth,SR leukemia; 10 µM,80.4%
same,growth,SR leukemia; 100 µM,-29.5% (active)
same,growth,RPMI-8226 leukemia; 10 µM,78.2%
same,growth,RPMI-8226 leukemia; 100 µM,-49.8% (active)
same,growth,OVCAR-8 ovarian; 10 µM,92.4%
same,growth,OVCAR-8 ovarian; 100 µM,-54.8% (active)
same,growth,OVCAR-5 ovarian; 10 µM,102%
same,growth,OVCAR-5 ovarian; 100 µM,-72% (active)
same,growth,OVCAR-4 ovarian; 10 µM,85.2%
same,growth,OVCAR-4 ovarian; 100 µM,-68.9% (active)
same,growth,SK-OV-3 ovarian; 10 µM,98.4%
same,growth,SK-OV-3 ovarian; 100 µM,-29.8% (active)
same,growth,IGROV1 ovarian; 10 µM,99%
same,growth,IGROV1 ovarian; 100 µM,1.66% (active)
same,growth,OVCAR-3 ovarian; 10 µM,101%
same,growth,OVCAR-3 ovarian; 100 µM,-93.2% (active)
same,growth,HS 578T breast; 10 µM,87.1%
same,growth,HS 578T breast; 100 µM,-33.3% (active)
same,growth,T-47D breast; 10 µM,62.5%
same,growth,T-47D breast; 100 µM,-53.9% (active)
same,growth,BT-549 breast; 10 µM,101%
same,growth,BT-549 breast; 100 µM,-90.8% (active)
same,growth,MDA-MB-435 melanoma; 10 µM,88.5%
same,growth,MDA-MB-435 melanoma; 100 µM,-54.3% (active)
same,growth,SW-620 colon; 10 µM,88.5%
same,growth,SW-620 colon; 100 µM,-53.5% (active)
same,growth,MCF7 breast; 10 µM,80.3%
same,growth,MCF7 breast; 100 µM,-22.6% (active)
same,growth,HCT-116 colon; 10 µM,79.9%
same,growth,HCT-116 colon; 100 µM,-66.2% (active)
same,growth,HCC-2998 colon; 10 µM,99.6%
same,growth,HCC-2998 colon; 100 µM,-41.2% (active)
same,growth,KM12 colon; 10 µM,95.5%
same,growth,KM12 colon; 100 µM,-45.7% (active)
CCOC(=O)c1cnn(CC(O)CC)c1NC(=O)NCc1ccccc1C(F)(F)F (centres undefined),growth,SR leukemia; 10 µM unless noted,114%
same,growth,RPMI-8226 leukemia; 10 µM unless noted,81%
same,growth,OVCAR-8 ovarian; 10 µM unless noted,102%
same,growth,OVCAR-5 ovarian; 10 µM unless noted,103%
same,growth,OVCAR-4 ovarian; 10 µM unless noted,106%
same,growth,SK-OV-3 ovarian; 10 µM unless noted,91.4%
same,growth,IGROV1 ovarian; 10 µM unless noted,94.9%
same,growth,OVCAR-3 ovarian; 10 µM unless noted,107%
same,growth,HS 578T breast; 10 µM unless noted,109%
same,growth,NCI/ADR-RES ovarian; 10 µM unless noted,95.4%
same,growth,T-47D breast; 10 µM unless noted,86.7%
same,growth,BT-549 breast; 10 µM unless noted,84.4%
same,growth,MDA-MB-435 melanoma; 10 µM unless noted,105%
same,growth,SW-620 colon; 10 µM unless noted,108%
same,growth,MCF7 breast; 10 µM unless noted,93.7%
same,growth,HCT-116 colon; 10 µM unless noted,78.5%
same,growth,HCC-2998 colon; 10 µM unless noted,100%
CCN(Cc1ccccc1)c1ccc(/C=C2\COc3ccccc3C2=O)cc1,growth,SR leukemia; 10 µM,67.5%
same,growth,SR leukemia; 100 µM,7.93% (active)
same,growth,RPMI-8226 leukemia; 10 µM,110%
same,growth,RPMI-8226 leukemia; 100 µM,20.5%
same,growth,OVCAR-8 ovarian; 10 µM,95.3%
same,growth,OVCAR-8 ovarian; 100 µM,47.6%
same,growth,OVCAR-5 ovarian; 10 µM,101%
same,growth,OVCAR-5 ovarian; 100 µM,98.7%
same,growth,OVCAR-4 ovarian; 10 µM,102%
same,growth,OVCAR-4 ovarian; 100 µM,52.1%
same,growth,SK-OV-3 ovarian; 10 µM,89.4%
same,growth,SK-OV-3 ovarian; 100 µM,65.2%
same,growth,IGROV1 ovarian; 10 µM,99.1%
same,growth,IGROV1 ovarian; 100 µM,40.2%
same,growth,OVCAR-3 ovarian; 10 µM,108%
same,growth,OVCAR-3 ovarian; 100 µM,19.1%
same,growth,HS 578T breast; 10 µM,96%
same,growth,HS 578T breast; 100 µM,59.4%
same,growth,T-47D breast; 10 µM,78.3%
same,growth,T-47D breast; 100 µM,12.3%
same,growth,BT-549 breast; 10 µM,95.6%
same,growth,BT-549 breast; 100 µM,16.3%
same,growth,MDA-MB-435 melanoma; 10 µM,95.7%
same,growth,MDA-MB-435 melanoma; 100 µM,-44.7% (active)
same,growth,SW-620 colon; 10 µM,87.4%
same,growth,SW-620 colon; 100 µM,28.1%
same,growth,MCF7 breast; 10 µM,81.5%
same,growth,MCF7 breast; 100 µM,17.5%
same,growth,HCT-116 colon; 10 µM,86.1%
same,growth,HCT-116 colon; 100 µM,30.8%
same,growth,HCC-2998 colon; 10 µM,102%
same,growth,HCC-2998 colon; 100 µM,66.8%
same,growth,KM12 colon; 10 µM,98.3%
same,growth,KM12 colon; 100 µM,21.8%
CC(=O)/C=C/c1ccc(OCc2ccc(Cl)cc2)cc1,growth,SR leukemia; 10 µM,98%
same,growth,SR leukemia; 100 µM,30%
same,growth,RPMI-8226 leukemia; 10 µM,87.9%
same,growth,RPMI-8226 leukemia; 100 µM,24.2%
same,growth,OVCAR-8 ovarian; 10 µM,90.1%
same,growth,OVCAR-8 ovarian; 100 µM,34.4%
same,growth,OVCAR-5 ovarian; 10 µM,109%
same,growth,OVCAR-5 ovarian; 100 µM,75%
same,growth,OVCAR-4 ovarian; 10 µM,101%
same,growth,OVCAR-4 ovarian; 100 µM,43.4%
same,growth,SK-OV-3 ovarian; 10 µM,110%
same,growth,SK-OV-3 ovarian; 100 µM,38.8%
same,growth,IGROV1 ovarian; 10 µM,106%
same,growth,IGROV1 ovarian; 100 µM,61.4%
same,growth,OVCAR-3 ovarian; 10 µM,102%
same,growth,OVCAR-3 ovarian; 100 µM,50.7%
same,growth,HS 578T breast; 10 µM,97.3%
same,growth,HS 578T breast; 100 µM,51.9%
same,growth,NCI/ADR-RES ovarian; 10 µM,96.5%
same,growth,NCI/ADR-RES ovarian; 100 µM,18%
same,growth,T-47D breast; 10 µM,93.1%
same,growth,T-47D breast; 100 µM,20.2%
same,growth,BT-549 breast; 10 µM,102%
same,growth,BT-549 breast; 100 µM,38%
same,growth,MDA-MB-435 melanoma; 10 µM,94.5%
same,growth,MDA-MB-435 melanoma; 100 µM,23.1%
same,growth,SW-620 colon; 10 µM,104%
same,growth,SW-620 colon; 100 µM,70.4%
same,growth,MCF7 breast; 10 µM,94.2%
same,growth,MCF7 breast; 100 µM,46%
same,growth,HCT-116 colon; 10 µM,90.5%
same,growth,HCT-116 colon; 100 µM,46.1%
same,growth,HCC-2998 colon; 10 µM,101%
same,growth,HCC-2998 colon; 100 µM,60.4%
same,growth,KM12 colon; 10 µM,93.9%
same,growth,KM12 colon; 100 µM,35.3%
